Compound activity: PubChem, several laboratories
Insulin prom up: MIN6 insulin promoter up-regulation; MIN6 insulin promoter-GFP reporter, high-content imaging; hits give high values; z-score at 5 µM; 190,000 tested, 0.3% active;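 active = z-score above 3 at 5 µM with at least 500 cells counted in the well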
WT yeast gro inh: growth inhibition of WT yeast, mitochondrial fusion screen. inhibition, % at 10 µM. mitochondrial fusion phenotypic screen, WT strain. AID 1362. 190,000 tested, 2.1% active; in the data active = inhibition above about 58%; tested in S. cerevisiae
L major viab: inhibitors of Leishmania major promastigote growth; AID 1063; inhibition, % at 10 µM; 200,000 tested, 9% active; Leishmania major promastigotes, resazurin fluorescence viability; in the data active = inhibition above about 50%;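 note: promastigotes grown with compound for 44 hours at 28 °C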
Autophagy HCS: autophagy modulation, high-content screen. MEF GFP-LC3 puncta imaging; test concentration mostly 10 µM. calls only at 10 µM (by protocol). 190,000 tested, 0.98% active;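 active = percentage of spot-positive cells more than 3 SD above its plate mean, without a fluorescence outlier flag or 80% toxicity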;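 note: spot-positive cell cutoff set from DMSO-treated cells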
Insulin prom inh: TRM-6 insulin promoter activity inhibition; TRM-6 cells (human fetal islet line), insulin promoter-eGFP reporter, imaging; reporter expression induced with tamoxifen; inhibition, % at 2 µM; 130,000 tested, 0.9% active; AID 1273;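 active = inhibition above the mean plus 3 SD, with well images judged a real hit on visual review, cut at about 60% in these data, passing the limit was not always enough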
Numbers without * were called inactive; i = inactive; x = no result given; + = active, no number. Hits are enriched below; roughly 11% of the tested compounds scored in any of these assays.

SMILES	Insulin prom up	WT yeast gro inh	L major viab	Autophagy HCS	Insulin prom inh
O=C(CSc1ncccn1)Nc1cc(Cl)ccc1[N+](=O)[O-]	0.18	34	-12	i	17
O=C(Nc1ccc(C(O)(C(F)(F)F)C(F)(F)F)cc1)c1ccc(Cl)c([N+](=O)[O-])c1	x	74*	53*	i	55
C/C(Cc1ccccc1)=N\NC(=O)CNC(=O)c1ccc(Cl)cc1	0.38	x	x	x	x
COc1ccc(N=Cc2ccc(-c3ccccc3)o2)cc1	-0.29	-3	-4	i	x
COc1cccc(C2C3=C(CC(C)(C)CC3=O)Nc3cc4c(cc32)OCO4)c1 (stereo not given)	-0.03	-6	100*	i	x
O=C(CC12CC3CC(CC(C3)C1)C2)N/N=C/c1ccncc1	0.21	4	68*	i	18
CCOc1cc(CNCCO)cc(Br)c1OCc1ccccc1	-0.56	17	75*	i	-40
CCc1ccccc1NC(=O)Nc1cc(F)ccc1F	0.22	9	30	i	x
COc1cccc(CN2CCN(c3nc4nonc4nc3NC3CC3)CC2)c1	-0.41	-23	-5	i	x
O=C(CN(Cc1ccccc1Cl)C(=O)Cn1nnc(-c2cccs2)n1)NCC1CCCO1 (stereo not given)	0.1	7	19	i	-35
COCc1nc2ccccc2n1Cc1ccccc1	0.17	15	2	i	20
COc1ccc(-c2[nH]n(-c3ccc([N+](=O)[O-])cc3)c(=O)c2C=NCc2ccc(F)cc2)cc1	-0.15	-4	-1	+	53
COc1ccccc1NC1=C(Cl)C(=O)N(C2CCCCC2)C1=O	-0.28	70*	10	i	-32
COc1cccc(C(=O)O/N=C(\N)Cc2ccc(Cl)cc2)c1	0.89	68*	5	i	14
Cc1cccc(NC(=O)CN2C(=S)NC(C)(C)CC2C)c1 (stereo not given)	-0.63	2	54*	i	30
CCN(CC)CCCNC(CC(=O)Nc1cccc([N+](=O)[O-])c1)C(=O)O (stereo not given)	0.45	-15	-6	i	-75
O=c1cc2c(nn1Cc1ccc(Cl)cc1)-c1ccccc1CC2	0.19	59*	-1	i	10
COc1ccc(NC(=S)NCCSc2ccc(Cl)cc2)c(OC)c1	0.96	73*	100*	i	9
O=C(Nc1ccccc1)/C(=C/c1ccccc1)c1ccccc1	x	0	98*	i	-41
O=[N+]([O-])c1ccc(/C=N/NC(=S)Nc2ccccc2F)o1	-0.02	24	25	i	x
CN(CC(O)COC(c1ccccc1)c1ccccc1)C1CCCCC1 (stereo not given)	-0.16	13	19	i	-94
Cc1cc2nc(SCCOC(=O)Nc3cccc(Cl)c3)nc(C)c2cc1C	-0.19	11	-4	i	-48
Cc1ccc(OCC(=O)N/N=C2/SCC(=O)N2Cc2ccccc2)cc1	-0.09	-9	67*	i	3
CC(C)(CO)NC(=O)Nc1ccc(Cl)c(Cl)c1	0.71	-18	10	i	x
O=C(CNC(=O)c1ccc(S(=O)(=O)N2CCCC2)cc1)N/N=C/c1ccc(Cl)cc1	0.32	-8	91*	i	14
SMILES	Insulin prom up	WT yeast gro inh	L major viab	Autophagy HCS	Insulin prom inh
CCOc1ccc(C(=O)Nc2c3c(nn2-c2ccc(F)cc2)CS(=O)C3)cc1 (stereo not given)	-0.89	0	2	i	x
Nc1c(S(=O)(=O)c2cccs2)c2nc3ccccc3nc2n1CCc1ccccc1	-0.45	-13	76*	i	-2
Cc1nonc1C1CCCN1Cc1cn[nH]c1-c1ccc(-c2ccccc2)cc1 (stereo not given)	1.2	58*	39	i	x
CCn1c(C)nc2cc(C(=O)N=Nc3c(O)[nH]c4c(C)cc(C)cc34)ccc21	-0.04	-5	-2	i	-3
COc1ccc(S(=O)(=O)Nc2ccc(F)c(F)c2)cc1Cl	x	8	6	i	71
COC(=O)c1ccc2c(c1O)C(=O)c1ccccc1C2=O	x	66*	84*	i	-24
CCOc1cccc2cc(-c3csc(NC(=O)CCC(=O)N4CCC(C)CC4)n3)c(=O)oc12	-0.37	-6	5	+	36
CN1/C(=C/C(=O)c2ccc(Cl)cc2)Sc2cc3c(cc21)OCO3	-0.73	0	49	+	-52
Cc1cccc(N2CCN(C(=O)c3ccc(Cl)c(S(=O)(=O)N4CCc5ccccc5C4)c3)CC2)c1C	0.38	7	99*	i	0
CCOc1ccc(C(=O)Nc2nnc(C(C)C)s2)cc1OCC	x	13	87*	i	x
O=C(NCc1cccnc1)C(=O)NCC1OCCN1S(=O)(=O)c1ccc(F)cc1 (stereo not given)	0.37	-8	8	i	12
COc1ccc(-c2nc(NC(=O)CCNC(=O)c3ccco3)sc2C)cc1	-1.6	-35	45	i	58
CS(=O)(=O)N(CC(O)CON=C1c2ccccc2-c2ccccc21)c1ccc(F)cc1 (stereo not given)	-0.81	-13	-2	i	-6
S=C(Nc1ccccc1)N1CCn2cccc2C1c1cccnc1 (stereo not given)	-0.01	-4	86*	i	x
COC(=O)CCSc1cc(NCCOC(C)=O)c([N+](=O)[O-])c2nonc12	1.2	-1	84*	i	19
COc1ccc(Br)cc1-c1nc(CCl)cs1	-0.8	4	4	i	24
COC(=O)/C(C#N)=C1/C=Cc2ccccc2N1C	x	-4	-5	i	81*
